# Compound activity from PubChem BioAssay.
# Rab9 prom act – qHTS Assay for Rab9 Promoter Activators | AID 485297, 2010 | 2.8% of 320,000 active | Huh7 Rab9 promoter-luciferase reporter, luminescence, 24 h | Potency, µM (doses to about 9.22 µM), for inactives: at the top dose activation, negative = inhibition, usual class: activators; note: % of control where 0% means no effect; nearly all actives have a fitted effect of over 60% in size
#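 Huh7 reporter line, Rab9 promoter upstream of luciferase. Compound exposure 24 h at 37 °C in reduced-serum medium with 10% FBS. Read-out: luminescence.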
# ELG1 genotoxic – qHTS screen for small molecules that induce genotoxicity in human embryonic kidney (HEK293T) cells expressing luciferase-tagged ELG1 | Potency, µM (doses to about 46 µM), without a hit: top-dose activity change, positive = activation, hits mostly activators | AID 504466, 2011 | HEK293T ELG1-luciferase reporter, luminescence, 16 h | 1.3% of 330,000 active; note: % of control where 0% means no effect; nearly all actives have a fitted effect of over 60% in size
#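 16 hr compound incubation (37 °C, 5% CO2) of HEK293T cells carrying luciferase-tagged ELG1; luciferase then measured by ONE-Glo luminescence after 30 min at RT.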
# NPC1 promoter act – qHTS Assay for NPC1 Promoter Activators; Huh7 NPC1 promoter luciferase reporter, 24 h; Potency, µM (top dose mostly 9.22 µM), without a hit: at the top dose activation, most hits filed as activators; 2.4% of 320,000 active; note: % of control where 0% means no effect; nearly all actives have a fitted effect of over 60% in size
#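 NPC1 promoter–luciferase Huh7 cells; 24 h compound; luminescence.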
# FLuc counter – qHTS profiling assay for firefly luciferase inhibitor/activator using purifed enzyme and Km concentrations of substrates (counterscreen for miR-21 project); AID 588342, 2011; Potency, µM (highest dose often 57.5 µM), inactives show at the top dose activity change, negative = inhibition, most hits filed as inhibitors; 6.9% of 360,000 active; purified FLuc, Km substrates, luminescence inhibition;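 note: plate controls were vehicle for no effect and reference inhibitor for full effect; nearly all actives have a fitted effect of over 55% in size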
# Target sequence (P08659 whole entry, looked up): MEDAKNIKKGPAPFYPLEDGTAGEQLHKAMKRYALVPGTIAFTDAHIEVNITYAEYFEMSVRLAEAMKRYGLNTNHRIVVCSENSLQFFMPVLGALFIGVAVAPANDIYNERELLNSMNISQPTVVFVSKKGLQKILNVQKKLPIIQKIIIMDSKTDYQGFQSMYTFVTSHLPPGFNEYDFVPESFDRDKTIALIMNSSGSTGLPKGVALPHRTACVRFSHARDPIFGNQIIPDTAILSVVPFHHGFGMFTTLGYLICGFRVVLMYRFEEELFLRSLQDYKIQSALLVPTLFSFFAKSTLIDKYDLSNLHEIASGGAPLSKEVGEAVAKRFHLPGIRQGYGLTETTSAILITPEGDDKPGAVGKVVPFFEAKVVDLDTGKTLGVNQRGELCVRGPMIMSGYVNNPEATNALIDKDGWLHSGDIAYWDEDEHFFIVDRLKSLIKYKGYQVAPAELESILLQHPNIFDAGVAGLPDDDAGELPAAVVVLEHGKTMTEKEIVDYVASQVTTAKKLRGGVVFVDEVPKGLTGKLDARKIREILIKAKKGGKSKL
#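 Purified P. pyralis luciferase (10nM final) with 10uM D-luciferin and 10uM ATP (Km levels) in 50mM Tris acetate pH 7.5, 10mM Mg acetate, 0.01% Tween-20, 0.05% BSA; qHTS 6-point titration, ~60 µM downward; luminescence read.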
# SMN2 splice up – qHTS Assay for Enhancers of SMN2 Splice Variant Expression | HEK293 SMN2-luciferase splicing reporter, luminescence, 30-36 h | Potency, µM (top dose mostly 46.1 µM), for the others: at the highest dose activity change, positive = activation, actives largely listed as activators | 2.8% of 210,000 active | AID 1458, 2008; note: % of control where 0% means no effect; nearly all actives have a fitted effect of over 55% in size
#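 HEK293 cells carry an SMN2 […]–luciferase reporter in which exon 7 inclusion puts luciferase in frame. Cells were plated 10-12 h before compound addition, then incubated 30-36 h at 37C. ONE-Glo luminescence was read; sodium butyrate at 4.5 mM final served as control.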
# Luc counter – Counterscreen for Luciferase (Kinase-Glo TM) Inhibition; Potency, µM (top dose mostly 38.3 µM), for the others: at the top dose activity change, negative = inhibition, usual class: inhibitors; Kinase-Glo luciferase, ATP luminescence, 8 min; 0.28% of 200,000 active; Luciferin 4-monooxygenase (Photuris pensylvanica), Q27757; note: % is set by controls: 0 for no effect and ±100 for the full control effect; nearly all actives have a fitted effect of over 60% in size
#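 Compounds were added to a substrate mix at pH 7.2 (50 mM imidazole, 10 uM ATP, within the enzyme's linear range), followed by Kinase-Glo detection reagent; luminescence was measured after 8 minutes at ambient temperature.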
# An asterisk follows results filed as active; ? = inconclusive; . = no result given. Sampled rows, rich in hits. Any-hit rate of the full collection: about 7.3%. Calls come from the whole dose curve; as a rule, active = well fitted curve in the direction sought with a large enough effect; inconclusive = small, poorly fitted or top-dose-only effect, or another doubt; inactive = no such curve, though single readings can be large; an effect the other way counts as inactive or inconclusive. Potency is the fitted concentration of half-maximal effect.
SMILES,Rab9 prom act,ELG1 genotoxic,NPC1 promoter act,FLuc counter,SMN2 splice up,Luc counter
O=S(=O)(/N=C(/Nc1nc2ccccc2s1)c1ccccc1)c1ccc(F)cc1,?,14%,13%,19µM*,.,.
Cc1ccc(C(=O)Nc2nnc(NC(=S)Nc3ccccc3)s2)cc1,26%,7%,24%,19µM*,.,.
O=C(Nc1ccc(F)cc1)c1ccc2c(=O)n3c(nc2c1)CCCCC3,4.5µM*,?,3.2µM*,13µM*,.,.
COc1ccc(S(=O)(=O)NCCc2sc(C)nc2C)cc1F,.,.,.,-3%,.,.
O=C(NCCC1=CCCCC1)c1ccc([N+](=O)[O-])cc1,0.63µM*,?,1.1µM*,5.4µM*,2.8µM*,-3%
CCOc1ccc(NC2=C(OC)C(=O)c3ccccc3C2=O)cc1,3%,0%,15%,17µM*,-26%,-13%
Cc1cc(Cl)ccc1OCC(=O)Nc1cccnc1,-6%,?,5%,13µM*,.,.
CC(C)(C)c1ccc(C(=O)NC(=S)NCc2cccnc2)cc1,3%,-3%,13%,24µM*,-40%,-1%
CCC(CC)C(=O)N1CCc2cc(OC)c(OC)cc2C1COc1ccc2c(C)cc(=O)oc2c1 (stereo unspecified),.,.,.,3%,8%,.
COc1ccc(C2CC(=O)Nc3c2c(=O)n(C)c2nc4ccccc4n32)cc1 (stereo unspecified),.,.,.,-19%,12%,.
Clc1ccccc1-c1nnc(-c2ccccc2Cl)o1,2.5µM*,?,4µM*,8.5µM*,13µM*,-7%
CC(C)(C)c1ccc(-c2nc(-c3ccncc3)no2)cc1,0.45µM*,?,0.4µM*,0.95µM*,17%,1%
COc1ccc2nc(N3CCCC3)c(C#N)cc2c1,26%,?,21%,11µM*,-22%,-1%
COc1ccc(-c2cc(-c3ccccc3)nc(SCC(=O)Nc3ccccc3F)c2C#N)cc1,.,.,.,-1%,-9%,.
Cc1cccc(-n2c(C)cc(/C=N/NC(=O)c3cccc([N+](=O)[O-])c3C)c2C)c1,-4%,-4%,-8%,-19%,-17%,-1%
Nc1ccccc1N=Nc1ccccc1N,1.6µM*,?,1.6µM*,5.4µM*,.,.
COc1ccc(/C=C/C(=O)c2c(O)c(OC)c3occc3c2OC)cc1,-1%,-5%,-6%,?,.,0%
CSc1ccc(C2c3[nH]c4ccccc4c3CCN2C(=O)c2cc(C)n(C)n2)cc1 (stereo unspecified),?,?,9%,17µM*,?,1%
Cc1csc(NC(=O)c2cc3c(s2)-c2ccccc2OC3)n1,?,17%,3.5µM*,?,?,1%
COc1ccc(-c2nc3ccccc3o2)cc1NC(=O)c1cc(Br)ccc1OC,.,.,.,1%,-8%,.
CCOc1cccc(/C=N/NC(=O)c2cc(-c3cccn3C)n[nH]2)c1O,-52%,?,-35%,15µM*,.,-3%
COc1ccc(CCN(C)C(=O)c2cc(-c3ccccc3)nc3ccc(C)cc23)cc1OC,3%,?,?,2.4µM*,.,.
O=C(Nc1cc(F)ccc1F)N1CCC(CN2CCCC2)CC1,.,.,.,1%,.,.
CC(C)Oc1ccc(CNC(=O)C2CCN(C(=O)N3CCOc4ccc(Cl)cc43)CC2)cc1,.,.,.,-12%,.,.
O=C(/C=C\Nc1ccccn1)c1ccc(Cl)cc1,0.1µM*,?,0.28µM*,0.19µM*,1µM*,?
SMILES,Rab9 prom act,ELG1 genotoxic,NPC1 promoter act,FLuc counter,SMN2 splice up,Luc counter
Cc1ccc(NC(=O)N/C=C/c2ccco2)cc1C,18%,0%,27%,11µM*,-3%,-1%
Cc1cccc(NC(=O)c2ccc3c(Cl)c4c(nc3c2)CCCC4)n1,0.56µM*,2.9µM*,1.1µM*,0.67µM*,3.2µM*,-21%
Cc1oc2ccc(OCc3ccccc3Cl)cc2c1C(=O)O,-1%,0%,-1%,0%,.,.
COc1ccc(NC(=O)c2ccc3c(SCC(=O)O)c4c(nc3c2)CCCC4)cc1Cl,-1%,0%,-2%,?,2%,-3%
COc1ccc(NC(=O)CSc2ncc3c(n2)-c2cc(Cl)ccc2N(Cc2ccccc2F)S3(=O)=O)cc1,.,.,.,3%,.,.
CCOc1ccc(NC(=O)CN2C(=O)CSC(C)C2=O)cc1 (stereo unspecified),-2%,-2%,-1%,17µM*,9%,-1%
CCCS(=O)(=O)NCCc1sc2nc(-c3ccc(Cl)cc3)nn2c1C,.,.,.,-18%,.,.
Cc1nc(C)c(-c2csc(Nc3ccc(S(N)(=O)=O)cc3)n2)s1,-2%,3%,-8%,-4%,.,.
CCCC(=O)c1ccc(N2CCCC2)c(F)c1,?,?,28%,15µM*,20%,0%
COc1ccccc1CNC(=O)CCc1c(C)c2cc3c(C)coc3cc2oc1=O,.,.,.,-10%,-3%,.
O=C(Nc1nc2ccccc2[nH]1)c1cccc(Br)c1,3.5µM*,2.1µM*,?,2.4µM*,.,.
CC(=O)c1cccc(NC(=O)CSc2nc(=O)n(Cc3ccco3)c3c2CCC3)c1,.,.,.,-11%,.,.
CCc1ccc(NC(=O)Cn2c(=O)n(Cc3ccco3)c(=O)c3cccnc32)cc1,.,.,.,-7%,7%,.
CSc1ncccc1C(=O)OCC(=O)c1cc(C)n(CC2CCCO2)c1C (stereo unspecified),0.4µM*,?,1.1µM*,0.6µM*,.,.
Cc1ccc2nc(-c3ccc4c(c3)OCCO4)cc(C(=O)O)c2c1,13%,?,25%,2.4µM*,?,6%
COc1cccc(Cn2ncc3c4sc(B(O)O)cc4n(C)c3c2=O)c1,-3%,.,-11%,-3%,.,.
O=S(=O)(/N=C(/Nc1nccs1)c1ccc(F)cc1)c1ccccc1,.,0%,.,.,.,.
CCN(CC)c1ccc(NC2=C(Cl)C(=O)c3ccccc3C2=O)cc1,-35%,2.9µM*,-38%,12µM*,-109%,?
COc1ccc(Cl)cc1-n1nnc(-c2nc(-c3ccccc3)no2)c1C,.,.,.,15µM*,.,.
COc1ccc(OC)c(NC(=O)Cn2c(=O)cc(-c3ccccc3)c3c(C)nn(C)c32)c1,.,.,.,-2%,.,.
COc1ccc(CN(C)S(=O)(=O)c2nnc(NC(=O)C(C)C)s2)cc1OC,.,.,.,-4%,.,.
